Among the data in PubChem BioAssay are z-score values, retold here.

Activity calls are given as the source filed them.

Test [1] can be described thus: A549 cell viability effects, profiling panel, calcein-AM fluorescence, 48 h, basal (AID 1162). The conditions noted are these: higher = more signal.
The nature of test [2]: adipocyte viability effects, profiling panel, cell-based, 3T3-L1 adipocytes, calcein-AM fluorescence, 48 h, basal (AID 1163). The conditions noted are these: 3T3-L1 adipocytes viability, higher = more signal.
A short description of test [3]: HepG2 cell viability effects, profiling panel, calcein-AM fluorescence, 48 h, basal (AID 1164). The conditions noted are these: higher = more signal.
Test [4] in a line: MM1S cell viability effects, profiling panel, calcein-AM fluorescence, 48 h, basal (AID 1165).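 Note: viability of MM1S multiple myeloma cells under basal unstimulated conditions.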 To be noted: higher = more signal.
Test [5] can be described thus: basal RPMI8226 viability, no added stimulus, profiling panel, cell-based, calcein-AM fluorescence, 48 h, PK04 Diversity Set (AID 1166).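 Note: cells grown under basal conditions without added stimulus.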 To be noted: RPMI8226 myeloma viability, higher = more signal.
Test [6] in a line: basal HepG2 mitochondrial membrane potential changes, profiling panel, cell-based, JC-1 fluorescence, 24 h, 100 nL compound (AID 1167). To be noted: higher = more signal.
A short description of test [7]: basal 3T3-L1 adipocyte mitochondrial potential changes, profiling panel, cell-based, JC-1 fluorescence, 3T3-L1 adipocytes, 24 h, 100 nL compound (AID 1168). The conditions noted are these: JC-1 mitochondrial fluorescence, higher = more signal, called active from +8 up or from −8 down.
A short description of test [8]: basal RPMI8226 mitochondrial membrane potential changes, profiling panel, cell-based, JC-1 fluorescence, 24 h, 100 nL compound (AID 1169). The conditions noted are these: RPMI8226 myeloma, JC-1 mitochondrial potential fluorescence, higher = more signal.
A short description of test [9]: basal MM1S mitochondrial membrane potential changes, profiling panel, cell-based, JC-1 fluorescence, 24 h, 100 nL compound (AID 1170). To be noted: higher = more signal.
A short description of test [10]: A549 lung cancer cell viability effects, profiling panel, resazurin fluorescence, 24 h, PK04 Diversity Set (AID 1171). To be noted: higher = more signal, called active from +8 up or from −8 down.
Note: test concentration not given here.

For `CC(C)=NOC[C@@H](O)[C@H]1O[C@@H]2OC(C)(C)O[C@@H]2[C@H]1O`, the z-score in test [1] was 0.112; in [2], -1.53; in test [3], 0.139; in test [4], -0.112; in test [5] it was -0.0588; in test [6], -0.00334. The z-score in test [7] is -1.09 (inactive); in test [8], -1.01; in test [9], 0.661; in test [10], -0.871 (inactive).

As for `O=C(NN=C1C[C@@H](O)[C@@H](O)[C@@H]2[C@@H]3C(=O)N(Cc4ccc5c(c4)OCO5)C(=O)[C@@H]3CC[C@@H]12)OCc1ccccc1`, the z-score was -0.592 in test [1]; 0.911 in [2]; -0.423 in test [3]; 0.291 in test [4]; -0.531 in test [5]; 0.222 in [6]. In addition, the z-score in test [7] is 0.243 (inactive); in test [8] it was 0.967; in [9] it was -1.65; in test [10], 0.729 (inactive).

On to `O=C1C=C[C@@H](O)[C@@H]2[C@@H]3C(=O)N(Cc4ccc5c(c4)OCO5)C(=O)[C@@H]3CC[C@@H]12`, for which the z-score is -0.0516 in [1]; 0.493 in test [2]; 0.0311 in [3]; -0.186 in test [4]; 0.0706 in test [5]; -0.214 in [6]. Besides, the z-score in test [7] was -0.0146 (inactive); in [8] it was 0.0398; in [9], 0.652; in [10] it was -0.701 (inactive).

Regarding `CC(=O)OC[C@H]1O[C@H](CC=NOC[C@@H](O)COCc2ccco2)C=C[C@@H]1OC(C)=O`, the z-score was 1.04 in test [1]; -0.0657 in [2]; 0.341 in test [3]; -0.175 in [4]; -0.498 in test [5]; 0.186 in test [6]. For the same compound, the z-score in [7] was 0.998 (inactive); in test [8] it was -0.198; in test [9], -1.01; in test [10], 0.0719 (inactive).

Consider `O=C1C2=CC[C@H]3C(=O)N(c4ccc(F)cc4F)C(=O)[C@H]3[C@H]2[C@H](O)[C@@H]2O[C@H]12`, for which the z-score is -0.463 in test [1]; -0.438 in [2]; 0.0658 in test [3]; -0.486 in test [4]; -0.397 in test [5]; -0.276 in test [6]. Also, the z-score in test [7] was -0.191 (inactive); in [8] it was 0.0423; in test [9], 0.556; in [10], -0.0843 (inactive).

As to `CC(CCN1CCCCc2nc(C)c(C)cc21)=NO[C@@H](C)c1cc(-c2c(C)cc(C)cc2C)no1`, the z-score was 1.08 in test [1]; 0.531 in test [2]; 0.148 in test [3]; -2.9 in test [4]; -3.77 in test [5]; 4 in [6]. The z-score is 0.159 (inactive) in [7], -0.831 in test [8], -1.74 in [9] and 2.06 (inactive) in test [10].

In the case of `Cc1cc(C)c(-c2cc([C@H](C)ON=C[C@@H](C)[C@H](OCc3ccccc3)C(C)C)on2)c(C)c1`, the z-score in test [1] is 0.66; in test [2], -0.0328; in [3], 0.163; in test [4], 0.682; in test [5], -0.234; in [6], 3.57. The z-score in test [7] was -0.508 (inactive); in test [8], -0.149; in test [9], -0.143; in test [10] it was -0.0597 (inactive).

For the compound `COC(=O)[C@H](C)NC(=O)CCC1CC(OC(=O)NCc2ccc3c(c2)OCO3)CC2(CCCC(COC(=O)NCCCN3CCCC3=O)O2)O1` (stereo not given in full), the z-score in test [1] was -0.516; in test [2] it was -0.232; in test [3] it was -1.09; in test [4], -0.375; in test [5] it was -0.322; in test [6] it was -0.815. Further, the z-score was -0.019 (inactive) in [7], -0.838 in test [8], 0.224 in test [9] and 0.468 (inactive) in test [10].

As to `CCOC(=O)[C@H](Cc1ccccc1)NC(=O)CCC1CC(OC(=O)NCCc2ccc(F)cc2)CC2(CCCC(COC(=O)NCCC(C)C)O2)O1` (stereo not given in full), the z-score is 1.28 in [1]; -0.567 in test [2]; 0.368 in test [3]; 0.243 in [4]; -0.364 in test [5]; 0.362 in test [6]. The z-score is 0.232 (inactive) in test [7], -0.353 in test [8], -0.941 in [9] and 1.87 (inactive) in test [10].

With `CC(C)[C@H](NC(=O)OC(C)(C)C)[C@@H](O)CC(=O)C(C)(C)C`, the z-score in test [1] is -0.0305; in test [2], -1.02; in test [3], 0.483; in [4] it was 0.514; in [5], -0.0779; in test [6] it was 0.136. Further, the z-score in test [7] was -0.148 (inactive); in test [8] it was -0.988; in test [9], -1.13; in test [10], -0.242 (inactive).

`CCN1C(C)=C(C(=O)OC)[C@@H](c2ccccc2)N2C(=O)[C@](O)(C(=O)OC)CC(C(C)=O)=C12`: the z-score in [1] was 0.836; in test [2], -0.697; in test [3], 0.634; in [4] it was 0.339; in test [5] it was 0.791; in test [6], 0.93. Moreover, the z-score in [7] is 0.935 (inactive); in test [8] it was 0.138; in [9], 0.146; in [10], -0.256 (inactive).

`CCN1C(=O)[C@H]2[C@H]3[C@H](O)[C@H](O)CC(=NOC[C@@H](O)COCc4ccco4)[C@H]3CC[C@H]2C1=O`: the z-score in [1] was -0.199; in [2] it was 0.47; in test [3], -0.0911; in test [4] it was 0.133; in test [5] it was -0.229; in test [6], -0.326. The z-score was -0.128 (inactive) in [7], 0.545 in test [8], 0.905 in [9] and -0.45 (inactive) in [10].

Take `C=C(C)C(=O)OC[C@H]1CN2[C@@H](CC[C@@H](C)[C@@H]2c2ccc(Br)cc2)C(=O)O1`: the z-score in test [1] was 0.824; in [2] it was 0.278; in test [3], 1.33; in test [4], 0.244; in test [5], -1.34; in test [6] it was 0.393. In addition, the z-score is -0.142 (inactive) in [7], -0.521 in [8], -0.197 in test [9] and 0.634 (inactive) in test [10].

`CC(C)=CCCC(C)=CCON=C1[C@H]2CCn3c(=O)n(-c4ccccc4)c(=O)n3[C@H]2[C@H](O)[C@@H]2O[C@H]12`: the z-score in test [1] is -0.603; in [2], -0.141; in test [3] it was -0.838; in [4] it was -2.89; in [5], -1.47; in [6], -1.07. The z-score in test [7] was -0.462 (inactive); in test [8], -0.247; in test [9], -1.81; in [10], -1.33 (inactive).

As for `CO[C@H]1COC(=O)CC=C[C@@H](C)COC(=O)[C@H]2CCCN2C(=O)CC=C[C@H]1C`, the z-score in test [1] was 1.22; in test [2] it was -0.429; in test [3], 0.707; in test [4], 0.462; in test [5], 0.18; in [6] it was 0.722. The z-score is 0.00299 (inactive) in [7], 0.418 in [8], 0.748 in [9] and -0.823 (inactive) in test [10].

Consider `CO[C@@H]1C=CCC(=O)N[C@@H](C)C(=O)OC[C@@H](NS(=O)(=O)c2ccc(C)cc2)[C@H](C)C=CCC(=O)OC[C@H]1C`, for which the z-score in test [1] is -0.533; in test [2], 0.37; in [3], 0.495; in [4], -0.0903; in test [5] it was -0.431; in [6], 0.0105. Besides, the z-score in test [7] is 0.0826 (inactive); in [8], -0.782; in [9], 0.301; in test [10], 0.179 (inactive).
